Experimental data reported in PubChem BioAssay (NCATS).
Results filed as inconclusive are left out. The source made the active and inactive calls. Unless noted, the call rests on the fitted dose curve; in most records, active means well fitted curve in the direction sought with a large enough effect; inconclusive means small, poorly fitted or top-dose-only effect, or another doubt; inactive means no such curve, though single readings can be large; an effect the other way counts as inactive or inconclusive.

Experiments:
[1] = biological target: Cytochrome P450 2D6 (Homo sapiens) (UniProt P10635); experiment: Cytochrome P450 family 2 subfamily D member 6 (CYP2D6) small molecule antagonists: luciferase biochemical (cell-free) qHTS assay (AID 1645840; active means well fitted curve in the direction sought with a large enough effect in the repeat runs; an effect the other way counts as inactive or inconclusive; further: potency means the concentration at half of the fitted maximal effect; nearly all actives have a fitted effect of over 55% in size)
Cytochrome P450 2D6 (Homo sapiens), sequence (P10635 whole entry, looked up): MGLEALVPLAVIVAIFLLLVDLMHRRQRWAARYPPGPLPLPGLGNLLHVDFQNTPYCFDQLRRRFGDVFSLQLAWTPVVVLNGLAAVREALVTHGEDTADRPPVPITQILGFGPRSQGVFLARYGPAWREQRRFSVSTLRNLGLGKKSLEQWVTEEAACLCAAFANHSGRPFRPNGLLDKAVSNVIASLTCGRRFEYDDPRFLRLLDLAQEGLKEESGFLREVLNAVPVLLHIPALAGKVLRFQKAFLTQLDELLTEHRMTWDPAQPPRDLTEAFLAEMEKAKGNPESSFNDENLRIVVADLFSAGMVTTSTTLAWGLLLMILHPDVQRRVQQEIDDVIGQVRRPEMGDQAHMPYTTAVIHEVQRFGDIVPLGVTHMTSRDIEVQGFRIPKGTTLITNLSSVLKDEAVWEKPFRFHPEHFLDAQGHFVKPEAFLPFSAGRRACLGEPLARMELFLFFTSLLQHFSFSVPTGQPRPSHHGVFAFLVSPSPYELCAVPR
How it was run: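 P450-Glo CYP2D6 system: proluciferin substrate converted by enzyme to luciferin, read by luminescence proportional to activity. Enzyme-substrate mix with compound 10 min at room temperature, then NADPH regeneration 1 h before detection reagent.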

[2] = biological target: Cytochrome P450 2C9 (Homo sapiens) (UniProt P11712); experiment: Cytochrome P450 family 2 subfamily C member 9 (CYP2C9) small molecule antagonists: luciferase biochemical (cell-free) qHTS assay (AID 1645842; active means well fitted curve in the direction sought with a large enough effect in the repeat runs; an effect the other way counts as inactive or inconclusive; further: potency means the concentration at half of the fitted maximal effect; nearly all actives have a fitted effect of over 55% in size)
Cytochrome P450 2C9 (Homo sapiens), sequence (P11712 whole entry, looked up): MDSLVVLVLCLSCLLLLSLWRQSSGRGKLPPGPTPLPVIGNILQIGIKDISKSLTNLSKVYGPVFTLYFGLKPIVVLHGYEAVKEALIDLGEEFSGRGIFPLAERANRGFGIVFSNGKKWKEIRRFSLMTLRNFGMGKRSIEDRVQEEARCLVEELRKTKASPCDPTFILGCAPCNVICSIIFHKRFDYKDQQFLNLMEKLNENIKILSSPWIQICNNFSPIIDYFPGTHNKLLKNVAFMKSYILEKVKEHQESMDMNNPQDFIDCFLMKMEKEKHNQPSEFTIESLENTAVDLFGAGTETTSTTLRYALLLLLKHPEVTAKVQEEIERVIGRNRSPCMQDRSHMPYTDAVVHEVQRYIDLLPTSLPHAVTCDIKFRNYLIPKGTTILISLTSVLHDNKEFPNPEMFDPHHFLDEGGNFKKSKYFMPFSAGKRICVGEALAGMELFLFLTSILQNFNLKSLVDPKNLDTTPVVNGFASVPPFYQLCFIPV
How it was run: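 P450-Glo CYP2C9 system: proluciferin substrate with enzyme in mix containing 0.4% BSA, 10 min at room temperature, then NADPH regeneration solution added and incubated 1 h at 37C. Detection reagent stopped reaction; luminescence read after 20 min as RLU.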

[3] = tested on: CRL-7250; experiment: Cytotoxic Profiling of Annotated Libraries Using Quantitative High-Throughput Screening (AID 1296008); details: Five cell lines viability, CellTiter-Glo ATP luminescence, 48-72 h; max response: stronger effect = lower value; further: nearly all actives have a fitted effect of over 60% in size; further: potency means the concentration at half of the fitted maximal effect; on max response: on the % scale 0 is the no-effect control and ±100 the full control effect
How it was run: (§1)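 Compounds were pin-transferred onto cells and incubated 48 or 72 hr at 37 degree Celsius, 95% humidity. CellTiter-Glo was added, plates sat 10 min at room temperature, then ATP-coupled luminescence was imaged as the viability read-out.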

[4] = tested on: HaCat; experiment: as above; details: Five cell lines viability, CellTiter-Glo ATP luminescence, 48-72 h; max response: stronger effect = lower value
How it was run: as §1

[5] = tested on: CAOV3; experiment: Primary qHTS to identify gynecologic anti-cancer compounds using libraries of approved drugs and bioactive compounds (AID 1345084); details: Gynecologic cancer cell panel viability, ATPlite luminescence, 48 h; series mostly up to 57.5 µM; further: nearly all actives have a fitted effect of over 55% in size; further: potency means the concentration at half of the fitted maximal effect
How it was run: (§2)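 Cells, 1,000 per well, were allowed to settle for 16 h at 37 C before compound addition. Five concentrations were tested for 48 h, and viability was read by ATPlite luminescence after 15 min at room temperature.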

[6] = tested on: SKOV3; experiment: as above; details: Gynecologic cancer cell panel viability, ATPlite luminescence, 48 h; series mostly up to 57.5 µM
How it was run: as §2

[7] = Primary redox qHTS assay for identification of artifact compounds. (AID 1845223);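 further: 0% = DMSO and 100% = reference compound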
How it was run: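 Redox-cycling detection via DTT (250 uM final) oxidation coupled to Amplex Red (25 uM)/HRP (250 mU/mL) in HBSS. 15 min preincubation plus 30 min after DTT, room temperature. Ex/Em 525/598 nm; 4-parameter Hill fit against DMSO and 10 uM DA3003.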

[8] = biological target: Catechol O-methyltransferase (Homo sapiens) (UniProt P21964); experiment: Confirmatory Screen for Target Class Profiling of Small Molecule Inhibitors of Methyltransferases (AID 1745852; calls by dose curve; further: potency means the concentration at half of the fitted maximal effect; on activity change, negative = inhibition: on the % scale 0 is the no-effect control and ±100 the full control effect); details: MTase-Glo luminescence, SAH detection, recombinant enzyme; measured here: COMT max response; stronger effect = lower value
Catechol O-methyltransferase (Homo sapiens), sequence (P21964 whole entry, looked up): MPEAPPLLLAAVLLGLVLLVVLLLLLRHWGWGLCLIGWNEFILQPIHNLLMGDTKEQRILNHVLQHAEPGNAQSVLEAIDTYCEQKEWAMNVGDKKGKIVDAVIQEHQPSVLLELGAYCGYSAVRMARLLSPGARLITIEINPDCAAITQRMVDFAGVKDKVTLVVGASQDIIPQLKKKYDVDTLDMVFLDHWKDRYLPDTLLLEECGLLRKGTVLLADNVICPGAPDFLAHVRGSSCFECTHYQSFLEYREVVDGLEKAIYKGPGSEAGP

[9] = biological target: Guanidinoacetate N-methyltransferase (Homo sapiens) (UniProt Q14353); experiment: as above; details: activity change, negative = inhibition: at 57.3 µM (top of the series) unless noted
[10] = biological target: Nicotinamide N-methyltransferase (Homo sapiens) (UniProt P40261); experiment: as above; details: MTase-Glo luminescence, SAH detection, recombinant enzyme; measured here: NNMT max response; stronger effect = lower value
Nicotinamide N-methyltransferase (Homo sapiens), sequence (P40261 whole entry, looked up): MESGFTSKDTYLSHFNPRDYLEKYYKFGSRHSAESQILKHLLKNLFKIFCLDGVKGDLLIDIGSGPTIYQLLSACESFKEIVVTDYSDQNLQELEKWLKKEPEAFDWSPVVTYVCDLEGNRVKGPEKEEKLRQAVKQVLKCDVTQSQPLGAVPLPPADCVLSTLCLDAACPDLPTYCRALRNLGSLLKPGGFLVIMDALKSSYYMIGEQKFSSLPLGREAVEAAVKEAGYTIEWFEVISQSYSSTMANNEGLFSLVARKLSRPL

[11] = biological target: Phenylethanolamine N-methyltransferase (Homo sapiens) (UniProt P11086); experiment: as above; details: MTase-Glo luminescence, SAH detection, recombinant enzyme; measured here: PNMT max response; stronger effect = lower value
Phenylethanolamine N-methyltransferase (Homo sapiens), sequence (P11086 whole entry, looked up): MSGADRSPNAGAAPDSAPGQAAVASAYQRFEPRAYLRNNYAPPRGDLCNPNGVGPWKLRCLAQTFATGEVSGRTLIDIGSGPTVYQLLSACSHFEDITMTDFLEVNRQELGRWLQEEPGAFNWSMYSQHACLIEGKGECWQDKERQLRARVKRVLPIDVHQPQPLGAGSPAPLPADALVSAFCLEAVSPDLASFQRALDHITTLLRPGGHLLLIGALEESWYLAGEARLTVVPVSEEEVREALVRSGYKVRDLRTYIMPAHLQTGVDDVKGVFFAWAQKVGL

[12] = P-glycoprotein substrates identified in KB-8-5-11 adenocarcinoma cell line, qHTS therapeutic library screen (AID 1346987); further: potency means the concentration at half of the fitted maximal effect; nearly all actives have a fitted effect of over 65% in size
How it was run: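 Luminescence from CellTiter-Glo, read 5 min after addition, quantified survival of KB-8-5-11 (P-gp-overexpressing) cells exposed to compounds for 72 h. AC50 was derived from concentration-response curves.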

[13] = tested on: Zika virus NS2B-NS3 protease (linked construct); experiment: Confirmatory screen NINDS AMC qHTS for Zika virus inhibitors (AID 1347152); further: potency means the concentration at half of the fitted maximal effect; nearly all actives have a fitted effect of over 70% in size
How it was run: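 Linked NS2B-NS3 1 nM, Tris pH 8.0/0.01% Tween 20; cpd 15 min RT dark; + Nle-KRR-AMC 10 µM (Km 18.3 µM); read 0 and 15 min, 340/450 nm; %inh vs controls, 4-param Hill.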

[14] = Confirmatory screen NINDS Rhodamine qHTS for Zika virus inhibitors (AID 1347161); further: potency means the concentration at half of the fitted maximal effect; nearly all actives have a fitted effect of over 60% in size
How it was run: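 Purified linked NS2B-NS3 protease (NS2B hydrophilic domain joined to NS3 protease by flexible linker), 25 nM in 10 mM Tris-HCl pH 8.0, 0.01% Tween 20. Compounds titrated, 15 min preincubation at room temperature; 1.5 microM Rhodamine110 substrate, FITC fluorescence change over 15 min.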

[15] = Tertiary RLuc qRT-PCR qHTS assay for Zika virus inhibitors (AID 1347169); further: potency means the concentration at half of the fitted maximal effect; nearly all actives have a fitted effect of over 55% in size
How it was run: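 Luminescence read-out: live-cell Renilla luciferase substrate applied to infected Vero cells, signal measured after 1-1.5 hrs. Cells had received compound before ZIKV-RLuc (Cambodian strain, MOI 1-2) infection and were incubated 48-72 hrs at 37 degrees C.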

[16] = qHTS drug screen for cell cycle checkpoint inhibitors in PARPi-resistant BRCA-mutant ovarian cancer cell lines. (AID 1963452; calls by dose curve); details: PEO1/OlaR viability, CellTiter-Glo luminescence, 96 h, stronger effect = lower value
How it was run: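 PEO1, PEO4 and PEO1/OlaR ovarian cancer cells, 600 per well, exposed 96 h at 37C to a dilution series. Viability read by CellTiter-Glo luminescence, normalized to DMSO and empty wells; activity summarized as Z-AUC.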

[17] = qHTS assay to identify inhibitors of the type 1 interferon - major histocompatibility complex class I in skeletal muscle: Counter screen cell viability and HiBit confirmation (AID 1347412); details: iHSKM muscle cells + IFN-b, HiBiT or CellTiter-Glo, 24 h, at 45.9 µM (top of the series); further: on the % scale 0 is the no-effect control and ±100 the full control effect; nearly all actives have a fitted effect of over 60% in size
How it was run: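 Duplicate plates, pinned identically: one read for HiBiT-tagged endogenous HLA-B luminescence, the other for ATP-content viability via CellTiter Glo. Cells were genome-engineered human myoblasts given 4 ng/ml IFN-b; compounds 12-pt, 1:3 from 46 uM final; 24 hr exposure.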

[18] = qHTS to identify inhibitors of the type 1 interferon - major histocompatibility complex class I in skeletal muscle: primary screen against the NCATS Mechanism Interrogation Plate v5.0 (MIPE) Libary (AID 1347411); further: potency means the concentration at half of the fitted maximal effect; nearly all actives have a fitted effect of over 65% in size
How it was run: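 Seed engineered human myoblasts (HLA-B HiBit) in medium without dexamethasone containing 4 ng/ml IFN-beta; after 1 hr add compound titrations (top 46 uM final). Incubate 24 hrs at 37 C, lyse 10 min with HiBiT reagent, read luminescence.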

[19] = measured here: PEO1 parental Z-AUC

Q: For `O=S(=O)(c1cccc2ccccc12)n1ccc2ccc(N3CCN4CCCC4C3)cc21` (stereo not given), which Potency [1] is on record?
A: 2.68 µM (active)

Q: And the Potency [2]?
A: 12 µM (active)

Q: And the max response [3]?
A: -10.4% (inactive)

Q: What about the max response [4] of the same compound?
A: 4.67% (inactive)

Q: And the Potency [5]?
A: inactive

Q: And the Potency [6]?
A: inactive

Q: Which results are given for `C[C@@H](c1nc(-c2ccc(C#N)cc2)cs1)[C@](O)(Cn1cncn1)c1cc(F)ccc1F`?
A: Potency [2]: 6.01 µM (active); Potency [7]: inactive; max response [3]: -34.3% (inactive); outcome [4]: inactive

Q: Which Potency [1] does the source give for `COc1ccc(C(=O)N(CCC(C)C)Cc2nc(C)c(C)n2Cc2ccccc2C)c(OC)c1` here?
A: 0.952 µM (active)

Q: And the Potency [2]?
A: 21.3 µM (active)

Q: And the activity [8]?
A: -8.43%

Q: And the activity change, negative = inhibition [9]?
A: -6.57%

Q: What about the activity [10] of the same compound?
A: -68.8%

Q: And the activity [11]?
A: -7.99%

Q: What about the Potency [7] of the same compound?
A: inactive

Q: What about the max response [3] of the same compound?
A: -0.877% (inactive)

Q: What about the Potency [6] of the same compound?
A: inactive

Q: Which results are given for `CC[C@H](CO)Nc1nc(Nc2cccc(-c3ccccn3)c2)c2ncn(C(C)C)c2n1`?
A: Potency [12]: 20.6 µM (active); Potency [2]: 0.379 µM (active); Potency [4]: 18.4 µM (active); Potency [5]: inactive; Potency [6]: inactive

Q: With `COc1cccc(CNC(=O)Nc2nc(-c3ccncc3)cs2)c1` as the compound, how does the Potency [2] read?
A: 0.239 µM (active)

Q: What about the max response [3] of the same compound?
A: -25.8% (inactive)

Q: And the max response [4]?
A: -7.04% (inactive)

Q: And the Potency [6]?
A: inactive

Q: With `Cn1cnc(-c2nccc3c(=O)[nH]c(OCCCC(F)(F)F)nc23)c1` as the compound, how does the Potency [7] read?
A: inactive

Q: And the Potency [3]?
A: 5.8 µM (active)

Q: What about the Potency [5] of the same compound?
A: inactive

Q: What about the Potency [6] of the same compound?
A: 6.31 µM (active)

Q: Which Potency [13] does the source give for `O=C(NCc1ccc(Oc2ccccc2)cc1)c1nc(-c2cc(Br)c(O)c(Br)c2)no1` here?
A: 13.9 µM (active)

Q: What about the Potency [14] of the same compound?
A: 2.21 µM (active)

Q: What about the Potency [15] of the same compound?
A: 8.29 µM (active)

Q: What about the Potency [2] of the same compound?
A: 0.849 µM (active)

Q: What about the activity [8] of the same compound?
A: -16.2%

Q: And the Potency [9]?
A: 42.9 µM (active)

Q: What about the activity [10] of the same compound?
A: -75.3%

Q: And the activity [11]?
A: -0.151%

Q: What about the outcome [4] of the same compound?
A: inactive

Q: And the Potency [5]?
A: inactive

Q: What about the Potency [6] of the same compound?
A: inactive

Q: With `O=c1c(-n2ccnn2)c[nH]n1-c1cc(N2CCOCC2)ncn1` as the compound, how does the Z-AUC [16] read?
A: 1.14 (inactive)

Q: What about the Z-AUC [16, 19] of the same compound?
A: 0.854

Q: What about the Z-AUC ([16]; measured here: PEO4 Z-AUC) of the same compound?
A: 1.55

Q: What about the Potency [4] of the same compound?
A: 1.86 µM (active)

Q: What about the activity change, negative = inhibition ([17]; HiBiT) of the same compound?
A: -24.7% (inactive)

Q: And the activity change, negative = inhibition ([17]; Viability)?
A: -14.1% (inactive)

Q: For `CC(=O)N[C@@H](CC(=O)O)C(=O)N[C@@H](CCC(=O)O)C(=O)N[C@H](C(=O)N[C@@H](CC(=O)O)C(=O)Nc1ccc2c(C)cc(=O)oc2c1)C(C)C`, which max response [4] is on record?
A: -44.8% (inactive)

Q: Which Potency [12] does the source give for `COc1ccc(CNC(=O)Nc2ncc([N+](=O)[O-])s2)cc1` here?
A: 23.1 µM (active)

Q: What about the Potency [18] of the same compound?
A: 18.6 µM (active)

Q: What about the Potency [2] of the same compound?
A: 7.56 µM (active)

Q: What about the Potency [7] of the same compound?
A: inactive

Q: What about the Z-AUC [16] of the same compound?
A: -1.06 (inactive)

Q: What about the Z-AUC [16, 19] of the same compound?
A: -0.517

Q: What about the Z-AUC ([16]; measured here: PEO4 Z-AUC) of the same compound?
A: -0.518

Q: What about the max response [4] of the same compound?
A: 3.95% (inactive)

Q: And the Potency [5]?
A: inactive

Q: What about the Potency [6] of the same compound?
A: inactive
